# Test results published in ChEMBL document CHEMBL3988442, “University of Dundee, Small-Polar-MMV Screening Library” (2021).
# In all, about 38,000 compounds went through this assay and about 1,200 (3.2%) showed an effect of 50% or more. The median lay at about -58%. The sample as a whole holds a higher share of strong results than the screen did.
# Tested on: Plasmodium falciparum
# Assay: Calibr Malaria Delayed Death Assay SOP
# Type: functional, organism-based
# Design: scale not given: in the data most compounds retested in dose-response had high values
# Conditions: concentration 4.99e-06 (unit not given; other assays of the set use mol/L)
row,Structure (SMILES),Percent Effect
1,CC(CO)(NC(=O)NCCc1ccc(Br)s1)C1CC1 (stereo not given),-76.18%
2,COc1c(C)cnc(CN(C)C2CCOC3(CCOCC3)C2)c1C (stereo not given),-5.784%
3,CS(=O)(=O)NC1CC2(CCN(CCF)CC2)Oc2ccccc21.O=C(O)C(F)(F)F (stereo not given),-76.24%
4,Cc1ccc2c(c1)C1(CCNCC1)CC2NC1CC1.Cl.Cl (stereo not given),73.32%
5,CCn1ccnc1C1CCN(Cc2cccc(C)n2)CC1,-98.55%
6,Cc1nc(N2CCCC2)nc2c1CCN(Cc1nccn1C)CC2.O=C(O)C(F)(F)F,-65.41%
7,Cc1nn2cccnc2c1C(=O)N1CCCC(n2cccn2)C1 (stereo not given),-26.13%
8,CN(C)[C@@H]1CCN(S(C)(=O)=O)[C@H]1Cc1ccccc1,16.37%
9,COc1c(CNCCc2c[nH]c3cc(F)ccc23)c(C(C)C)nn1C,59.46%
10,Cc1ccc(C(CNCc2ccc(C#N)cc2)N2CCOCC2)s1 (stereo not given),50.98%
11,Cc1noc(C)c1CN1C[C@@H]2COC[C@]2(COc2ccc(C#N)cn2)C1,-26.6%
12,CCCn1ncc(CN(Cc2cccnc2)Cc2ccsc2)c1C,-140.4%
13,Fc1ccc(CN2CCC3(CC2)CN(c2ccccn2)CCO3)cc1.O=C(O)C(F)(F)F.O=C(O)C(F)(F)F,46.67%
14,Oc1cccc(C2CN(c3nnc(C4CC4)s3)CCO2)c1 (stereo not given),-92.75%
15,Cc1cc(CNCC2(O)CCOCC2)ccc1Br,44%
16,COCc1ncc(CN2CCC(Oc3ccc(OC)cc3)CC2)cn1,-166.1%
17,COCC1CN(Cc2ccoc2)Cc2nn(CC3CC3)cc21.O=C(O)C(F)(F)F (stereo not given),-62.03%
18,CC(C)(C#N)c1ccccc1CN(CCO)Cc1ccsc1,-17.47%
19,C[C@]1(O)CCN(Cc2c[nH]cn2)C[C@@H]1Oc1cccc(F)c1,-164.2%
20,Cc1c(C)n(CC(O)CN2CCN(CCO)CC2)c2c(Cl)cccc12.Cl (stereo not given),88.07%
21,Cc1cc(C)c2cc(CNCc3ccc(C)o3)c3nn(C)c(=O)n3c2c1,62.16%
22,Cc1cc(C)n(CC(C)NCCN2CCc3ccccc32)n1 (stereo not given),52.4%

row,Structure (SMILES),Percent Effect
1,CC1N(c2cnn(C)c2)C(=O)COC12CCN(CC1CC1)CC2.O=C(O)C(F)(F)F (stereo not given),-75.35%
2,CN(Cc1ccccc1)c1ncccc1CNC1CCC1,69.98%
3,Clc1ccc(CN2CCCC(Cn3cncn3)C2)c2ncccc12 (stereo not given),63.13%
4,Fc1cc(Cl)cnc1N1CCCC(c2nccn2CC2CC2)C1 (stereo not given),3.7%
5,CN(C)CC1CSCCCN1S(=O)(=O)c1ccc(C(F)(F)F)cc1 (stereo not given),60.28%
6,NCc1ccnc(Oc2ccccc2)c1,-83.78%
7,Cc1cc(C2CCCN2CCC(=O)N2CCc3sccc3C2)no1 (stereo not given),-5.731%
8,CS(=O)(=O)NCC1CCCCN1Cc1cccc(C#N)c1 (stereo not given),-99.98%
9,O=S(=O)(CCNCc1cccc2c1OCCO2)N1CCOCC1,10.69%
10,CCN(CC)c1ncnc2c1CCN(c1ccc(C)nn1)CC2,-148.5%
11,O=C(O)C(F)(F)F.O=S(=O)(C1CC1)N1CCC2(CCCN(c3ncccn3)C2)C1 (stereo not given),-10.57%
12,Cc1noc(C)c1CN1CCC2(CCN(Cc3cccc(F)c3)CC2)C1.O=C(O)C(F)(F)F.O=C(O)C(F)(F)F,66.34%
13,O=C1CNc2ncnc(Nc3cnn(Cc4cccc(F)c4)c3)c2N1,-137.4%
14,CCc1nc(NCC2CCCN(C(=O)C3CC3)C2)c2cnn(C)c2n1 (stereo not given),-178%
15,CN(Cc1cccnc1)CC1CC12CCN(c1nncs1)CC2.O=C(O)C(F)(F)F.O=C(O)C(F)(F)F.O=C(O)C(F)(F)F (stereo not given),-14.98%
16,CC(C)=CCN1CCC2(CC1)CC(=O)N(Cc1cc(F)cc(F)c1)C2,74%
17,COCC(=O)N1CCc2ccccc2C12CCNCC2.Cl,-57.82%
18,CCn1cc(Br)c(C(=O)NCc2ccccc2)n1,-62.24%
19,CNC(=O)C1CCN(S(C)(=O)=O)CC1,-158.4%
20,O=C(C1CCCCC1)N1CCC2(CCCN2CC2CC2)CC1.O=C(O)C(F)(F)F,-22.84%
21,OCCN1CCN(CC(O)c2cc(Cl)ccc2Cl)CC1 (stereo not given),-5.982%
22,CC(C)c1nn(C)c(Cl)c1CNCCn1cccn1,8.083%

row,Structure (SMILES),Percent Effect
1,COCCc1nnc(NC(=O)CCCc2ccccc2)o1,-177.1%
2,CN1C[C@H]2N(c3ncccn3)CCC[C@@]2(C(=O)NCC2CC2)C1.O=C(O)C(F)(F)F,-55.87%
3,CCn1cc(CNCC(c2ccc(C)s2)N2CCOCC2)cn1 (stereo not given),64.77%
4,CNC(=O)c1cc2c(nc1NCC(C)C)CCN(c1ccncn1)CC2.O=C(O)C(F)(F)F,13.05%
5,Cc1cccc2c(CCNC(=O)NCCC[S+](C)[O-])c[nH]c12 (stereo not given),-83.64%
6,CN1CCN(CCCOc2ccccc2CN2C[C@H]3CC[C@H]2C3)CC1,15.78%
7,I.c1ccc(OCCNC2=NCCCN2)cc1,17.05%
8,CC(C)c1ccc(C(=O)N2CCOCC2CC(=O)c2ccco2)cn1 (stereo not given),-33.41%
9,CCOc1c(F)cccc1C(=O)N(CC)C(C)c1cccnc1 (stereo not given),-44.59%
10,CCC(C)C(=O)N(CC(=O)OC)c1cccc(C)n1 (stereo not given),-66.48%
11,Cc1nnc(C(NS(=O)(=O)c2cc(F)c(C)cc2F)C(C)C)[nH]1 (stereo not given),-26.37%
12,Cc1c(C)n(Cc2ccncc2)c2nc3c(c(N)c12)CCCCCC3,27.24%
13,CN(C)CC1CN(Cc2ccc(F)cc2)Cc2nccn2C1.O=C(O)C(F)(F)F.O=C(O)C(F)(F)F (stereo not given),12.77%
14,CCCN(CCC)C(=O)CN(C)Cc1cnc(C)s1,-123.6%
15,CN1CCC2(CC1)CN(C(=O)c1ccncc1)Cc1ccccc12,-65.66%
16,COc1ccc(CN2C[C@@H](O)[C@](O)(CNC(=O)c3ccccn3)C2)cc1,-63.46%
17,COCCSCC(=O)NCc1ccc(N(C)C)cc1,-84.72%
18,COc1cc(C(=O)NCCCO)cc2occc12,-87.71%
19,CN(Cc1ccccn1)C1CC2(CCN(Cc3ccccn3)CC2)C1.O=C(O)C(F)(F)F.O=C(O)C(F)(F)F,-38.28%
20,O=C1Nc2ccccc2/C1=C1\CCCCN1,-131%
21,C[C@@H]1CN(C2(C(=O)N3CCNCC3)Cc3ccccc3C2)C[C@H](C)O1,61.74%
22,Cc1nn(CCNS(=O)(=O)NCc2ccccc2)c(C)c1Cl,-125.5%

row,Structure (SMILES),Percent Effect
1,CN1CCN(c2ccccc2CNC(=O)Cc2cccc(F)c2)CC1,77.21%
2,CC(C)N(C)Cc1cnc2n1CCN(CCc1ccccc1)C2.O=C(O)C(F)(F)F.O=C(O)C(F)(F)F,0.4179%
3,CN(Cc1cccc(C#N)c1)Cn1nc(C(C)(C)C)ccc1=O,-75.82%
4,COc1ncccc1CN1CC[C@H]2[C@H]1CCN2CCN(C)C.O=C(O)C(F)(F)F.O=C(O)C(F)(F)F.O=C(O)C(F)(F)F.O=C(O)C(F)(F)F,52.47%
5,Cc1ccc(C(C)NCc2cn(CCC(N)=O)c3ccccc23)cc1C (stereo not given),82.29%
6,Cc1cc(C(C)(O)CNC(=O)CCOCC(C)C)c(C)o1 (stereo not given),-34.27%
7,COc1ccc(C(C)NCc2ccnn2C)cc1Cn1cccn1 (stereo not given),-53.25%
8,COCC1CC2(CCN(Cc3cccc(C#N)c3)CC2)CN1C(C)C.O=C(O)C(F)(F)F.O=C(O)C(F)(F)F (stereo not given),72.4%
9,O=C(N1CCCC1)N1CCC2(CCCN(CCOc3ccccc3)C2)C1.O=C(O)C(F)(F)F (stereo not given),-4.272%
10,COc1ccc(NS(=O)(=O)CC2=NC(=O)n3cccc3C2=O)cc1Cl,-78.67%
11,Cn1ccnc1CN1CCCN(C(=O)c2ccc3cc[nH]c3c2)CC1,-18.34%
12,NC(=O)CCNC(=O)C1(N2CCCCC2)Cc2ccccc2C1,-32.27%
13,CSCc1ccc(C(=O)N2CCN(CC(C)O)CC2)cc1 (stereo not given),-108.1%
14,CC(Nc1cnn(C)c(=O)c1Cl)c1ccc(F)c(F)c1 (stereo not given),-61.95%
15,COc1ccc(CN2CCN(CCn3ccnc3)CC2)cc1F,-77.09%
16,CN(C)[C@@H]1CCN(c2ncccn2)[C@H]1Cc1cccnc1.O=C(O)C(F)(F)F.O=C(O)C(F)(F)F,10.59%
17,CC(C)N(C)Cc1cnc2n1CCN(Cc1cccc(C#N)c1)C2,10.5%
18,Cc1cnc(N2CC[C@@H]3O[C@@H](COCC(=O)N(C)C)CC[C@@H]32)nc1.O=C(O)C(F)(F)F,-30.4%
19,O=C1CCCN1CCN1CCCC(c2ccn[nH]2)C1 (stereo not given),13.33%
